Data published in PubChem BioAssay (NCATS).
Records with an inconclusive call do not appear. Calls come from the whole dose curve.

molecular target: Atrial natriuretic peptide receptor 1 (Homo sapiens) (UniProt P16066); test: Natriuretic polypeptide receptor (hNpr1) antagonism - Pilot CMLD screen (AID 1347052); conditions: HEK293 hNpr1 GloSensor cGMP luminescence, ANP-stimulated; series mostly up to 9.22 µM; activity change, negative = inhibition: at the top concentration
Procedure: In order to identify small molecular compounds that inhibit the hNpr1 receptor we developed a high-throughput assay to measure inhibition of the guanylate cyclase activity of the receptor. cGMP production was measured using a circular permutated Firefly luciferase (FLuc) enzyme functionally linked to the cGMP binding domain of human phosphodiesterase 5 (GloSensor technology pGS-40F, (Fan, F. et al. 2008). The cGMP-sensor was expressed in human embryonic kidney 293 (HEK-293) cells and FLuc activity was measured after stimulation with hNrp agonist peptide. hNrp agonists activates the receptor's associated guanylyl cyclase (GC) domain producing cGMP which then binds to the GloSensor resulting in FLuc activation, the enzymatic activity of which can be measured as bioluminescence with addition of luciferin substrate.
This assay was initially piloted by testing with a small library of specialty compounds.
PROTOCOL TABLES (as described by Inglese J, Shamu CE and Guy RK. 2007)
SEQUENCE No. (e.g., 1, 2, 3, etc.); […] (e.g., Cells, Incubation, Reagent, etc.); VALUE and DESCRIPTION.
1. Cells. Seed 1500 HEK293 cGMP-sensor cells expressing hNpr1 per well in 4uL into Greiner 1536-well white/solid bottom high base, tissue culture-treated plates.
2. Incubation. Incubate plated cells at 37C in 5% CO2, 95% RH overnight.
3. Reagent. Add 1uL per well GloSensor reagent from Promega (2% final concentration) or CO2 independent media vehicle control to respective columns of Greiner 1536-well plates.
4. Incubation. Incubate plated cells at room temperature for 2 h, protect from light.
5. Compounds. Library compounds and A-71915 control added at 23 nL per well, transferred by Pin Tool.
6. Incubation. Incubate plated cells for 30 min. at room temperature, protect from light.
7. Detector. GloSensor baseline pre-read luminescence measured using CCD-based camera (Viewlux).
8. Compound. Add 1uL of hNppA peptide to 0.1 nM final concentration to stimulate hNpr1 or CO2 independent media as vehicle control.
9. Incubation. Incubate treated cells at room temperature for 20 min., protect from light.
10. Detector. GloSensor post-hNppA luminescence measured using CCD-based camera (Viewlux).
NOTES (numbers refer to Sequence numbers above)
1. HEK293 cells expressing hNpr1 and GIP/pGS-40F grown to 85-95% confluence (48-72 h) in T175 culture flasks (CO2 independent media supplemented with 10% FBS, 1% Pen/Strep antibiotics and 1 ug/mL puromycin). Trypsinize and harvest cells from T175 culture flasks and filter through 40 um cell strainer. Cells counted with Invitrogen Countess (30,000,000 - 50,000,000 cells/flask). Cells diluted to a final concentration of 375 cells/uL in CO2 independent media and a Millipore multidrop used to dispense 1500 cells per well (4uL/well) into 13 1536-well Greiner White/Solid bottom, high base tissue-culture treated (TC) plates and one Aurora 1536-well Black/Clear bottom, low base, TC plate (for visual inspection of cell health throughout the duration of the assay).
2. Cells incubated overnight at ambient temperature, 24 h. at 37C in 95% RH incubator protected from light, covered with metal lid with gas-exchange holes.
3. Prepare GloSensor Reagent (Promega): Reconstitute GloSensor luciferase substrate by adding 8.2mL Hepes buffer to 250mg substrate, mix well, protect from light and stored at -80C. Prepare a fresh 12% GloSensor solution in CO2 independent supplemented plating media (see above). Mix well and store at ambient temperature, protected from light. 1uL 12% GloSensor Luciferase Reagent added (2% final concentration) to respective columns of 13 x 1536-well Greiner plate with BioRaptr, 1uL CO2 independent plating media added to respective columns as vehicle control with BioRaptr.
4. Cells incubated for 2 h. at ambient temperature, protected from light with metal lid with gas-exchange holes.
5. A-71915 stock solution prepared (10 mM in DMSO). […]
% is set by controls: 0 for no effect and ±100 for the full control effect.

Sequence of Atrial natriuretic peptide receptor 1 (Homo sapiens) (P16066 whole entry, looked up, the tested form may be a part): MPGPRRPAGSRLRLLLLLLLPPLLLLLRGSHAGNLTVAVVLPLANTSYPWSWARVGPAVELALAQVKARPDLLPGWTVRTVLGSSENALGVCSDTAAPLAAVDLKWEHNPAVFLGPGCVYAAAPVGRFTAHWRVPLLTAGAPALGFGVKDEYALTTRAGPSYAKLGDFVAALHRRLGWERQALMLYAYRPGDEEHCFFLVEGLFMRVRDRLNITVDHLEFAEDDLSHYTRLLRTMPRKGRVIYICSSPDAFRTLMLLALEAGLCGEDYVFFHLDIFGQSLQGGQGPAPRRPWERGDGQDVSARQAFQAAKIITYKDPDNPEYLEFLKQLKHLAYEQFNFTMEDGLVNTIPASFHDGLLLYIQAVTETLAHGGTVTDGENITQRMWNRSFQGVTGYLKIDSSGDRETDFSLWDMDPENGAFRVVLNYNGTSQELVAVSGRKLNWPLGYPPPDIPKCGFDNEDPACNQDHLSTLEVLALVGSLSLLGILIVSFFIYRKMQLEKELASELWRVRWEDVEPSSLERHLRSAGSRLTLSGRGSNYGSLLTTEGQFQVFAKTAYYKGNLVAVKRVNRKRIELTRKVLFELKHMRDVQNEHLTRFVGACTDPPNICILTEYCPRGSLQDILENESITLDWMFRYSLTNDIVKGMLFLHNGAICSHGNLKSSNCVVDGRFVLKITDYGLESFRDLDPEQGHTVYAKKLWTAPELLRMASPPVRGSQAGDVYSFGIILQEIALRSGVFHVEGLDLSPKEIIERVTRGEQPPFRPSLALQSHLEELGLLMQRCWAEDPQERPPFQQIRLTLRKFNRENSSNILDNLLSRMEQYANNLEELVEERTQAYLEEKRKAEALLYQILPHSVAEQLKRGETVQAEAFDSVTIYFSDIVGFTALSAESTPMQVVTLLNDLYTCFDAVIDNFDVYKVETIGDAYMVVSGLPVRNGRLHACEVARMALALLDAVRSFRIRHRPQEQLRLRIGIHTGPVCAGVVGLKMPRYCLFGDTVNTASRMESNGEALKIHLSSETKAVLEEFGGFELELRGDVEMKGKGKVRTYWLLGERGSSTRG

Activity change, negative = inhibition, inactive:
COCCN1C(=O)NC(c2cccc(F)c2)C(C(C)=O)=C1C (stereo not given) 0.631%, O=C(Oc1ccccc1)[C@H]1O[C@H]1c1ccccc1 -5.16%, CCN1C(=NCc2ccco2)N[C@@H](CCc2ccccc2)[C@H](C(=O)OC)[C@H]1C 4.99%, COC(=O)c1c(C(=O)OC)c2c3cc(OC)c(OC)cc3cc([Si](C)(C)C)n2c1C(=O)OC 0.564%, C=CCN1c2ccccc2[C@]23CCC(=O)N(Cc4ccco4)C2=NC(C(=O)OC)=C(C(=O)OC)[C@H]13 -0.155%, CC[C@@]12C=C(C=Cc3ccccc3)[C@](CC)(C1)[C@H](c1ccccc1)CC2=O -0.281%, CCOC(=O)NN=C1C[C@@H](O)[C@@H](O)[C@@H]2[C@H]3C(=O)N([C@@H](C)c4ccccc4)C(=O)[C@@H]3CC[C@H]12 7.39%, Cc1ccccc1Nc1oc(-c2ccccc2)nc1C=Cc1ccccc1 5.59%, COC[C@H]1O[C@H](c2ccccc2)C=C[C@H]1OCc1cccc(Br)c1 1.97%, CCOC(=O)CN1C(=O)NC(CCc2ccccc2)C(C(=O)OC)=C1C (stereo not given) 0.0023%, CCc1cc2c(nc1CC)CCN(CCC(C)=NO[C@H](C)c1cn([C@H](CO)Cc3ccccc3)nn1)C2 -5%, O=C1N[C@H](Cc2ccccc2)C(=O)N1Cc1cccc2ccccc12 4.77%, CCOC(=O)CN1C(=O)N[C@@H](c2ccccc2)[C@H](C(C)=O)[C@H]1C 6.53%, COc1ccc2c(c1)C(=O)[C@H](OC(=O)Nc1ccc(OC(F)F)cc1)[C@@H](c1ccc(OC)c(Br)c1)O2 4.66%, COC(=O)[C@@H]1C[C@@]23C(=NN=C(SC)C2Nc2ccccc23)N1C(C)=O (stereo not given in full) 3.48%, CCCC[C@]12Cc3ccccc3[C@H](O1)c1c(cc(-c3ccccc3)oc1=O)O2 -9.26%, C#CCN1C(=O)[C@]2(OCCC=C[C@@H]2C)c2cc(OC)ccc21 7.57%, COC(=O)[C@H]1[C@@H](c2cccc(C(F)(F)F)c2)NC(=O)N(Cc2ccccc2)[C@@H]1C -1.12%, C#CCN1C(=O)[C@]2(OC[C@@H]3Cc4ccccc4[C@@H]3C=C2C)c2ccccc21 -5.44%, CCC(=O)C[C@@H](NC(=O)OC)c1ccccc1 -3.32%, COc1cccc([C@H](O)Cn2cc(-c3ccc(CON=C(C)C)cc3)nn2)c1 -1.21%, CCN1C(=O)NC(c2ccco2)C(C(C)=O)=C1C (stereo not given) 12.2%, O=C1C2=C(C(=O)c3ccccc31)[C@H]1O[C@](c3ccsc3)(Cc3c1ccc1ccccc31)O2 -0.742%, O=C1[C@H]2[C@@H]3[C@@H](O)[C@H](O)CC(=NOCc4ccccc4)[C@@H]3CC[C@H]2C(=O)N1C[C@@H]1CCCO1 11.4%, COC(=O)C1=C(C)N(CCc2cc(OC)c(OC)c(OC)c2)C(=O)NC1c1ccc(Br)cc1 (stereo not given) 3.55%, CC=COC(=O)N[C@@H](c1ccccc1)[C@]1(C(C)=O)CCCC1=O -0.976%, COc1cccc([C@@H]2Oc3ccc(Br)cc3C(=O)[C@@H]2OC(=O)N[C@H]2CCCc3ccccc32)c1 4.99%, COC(=O)N[C@@H](C=Cc1ccco1)[C@]1(C(=O)OC)CCCC1=O -0.459%, COC1=C[C@H](C(=O)NCc2ccc(Br)cc2)C(C)C(c2ccccc2)CC1=O (stereo not given in full) -0.45%, C[C@@H]1C(c2ccccc2)CC(=O)C(=O)C[C@@H]1C(=O)N1CCCC1 (stereo not given in full) 4.36%, COc1ccc2ccccc2c1-c1c(OC)ccc2ccccc12 0.253%, CC(CCC(=O)OC[C@H]1O[C@H](C#Cc2ccccc2)C=C[C@H]1Oc1ccc(C)cc1)=NO[C@H](C)c1cn([C@H](CO)Cc2ccccc2)nn1 -1.74%, COC1=C[C@H](C(=O)NCc2ccccc2)[C@@]2(C)Cc3ccccc3[C@@H]2CC1=O 7.02%, COc1ccc(-c2nc(-c3ccccc3)oc2NC2CCCCC2)cc1 -15.4%, CCCCCCCc1cc2ccccc2c2c(C(C)=O)c(-c3ccccc3)c(C(=O)OC)n12 -8.98%, CC(C)=CCCC(C)=CCON=C1C[C@@H](O)[C@@H](O)[C@@H]2[C@H]3C(=O)N(Cc4ccccc4)C(=O)[C@@H]3CC[C@@H]12 1.57%, C[C@H]1CCCC(=O)N[C@@H](c2ccccc2)[C@@H](C)CCCC(=O)N[C@@H]1c1ccccc1 5.9%, COc1cccc(CO[C@H]2C=C[C@@H](c3ccccc3)O[C@H]2COC(C)=O)c1 3.83%, C=CCC12OC3(OC)CC1[C@H](C)[C@@H](c1ccccc1)C2[C@@]3(C)O (stereo not given in full) 2.42%, COC(=O)N1C2CC3(C)CC(=O)CC1(C)C3c1ccccc12 (stereo not given) -0.989%
